# Results reported in PubChem BioAssay.
# Unmarked numbers belong to inactive results. The list shows a part of the results. Calls of active or inactive are those of the source.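 The calls were made as follows, unless noted: active = mean activation above about 20% derived from the earlier single-dose screen (limit read from the data); inactive = the rest.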
# What was measured:
# [1] = target: Lytic switch protein BZLF1 (Epstein-Barr virus (strain B95-8)) (UniProt P03206); experiment: blockers of Zta-ZRE DNA complex – biochemical, fluorescence polarization, triplicate, confirmation (AID 2361;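 active = mean inhibition across triplicate runs above the hit threshold derived for the original primary screen, cut at about 33% in these data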;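 also: 0% = Zta with DMSO and 100% = wells lacking Zta protein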); settings: Zta-ZRE DNA binding, at 11.1 µM, hits give high values
# Lytic switch protein BZLF1 (Epstein-Barr virus (strain B95-8)), sequence (P03206 whole entry, looked up): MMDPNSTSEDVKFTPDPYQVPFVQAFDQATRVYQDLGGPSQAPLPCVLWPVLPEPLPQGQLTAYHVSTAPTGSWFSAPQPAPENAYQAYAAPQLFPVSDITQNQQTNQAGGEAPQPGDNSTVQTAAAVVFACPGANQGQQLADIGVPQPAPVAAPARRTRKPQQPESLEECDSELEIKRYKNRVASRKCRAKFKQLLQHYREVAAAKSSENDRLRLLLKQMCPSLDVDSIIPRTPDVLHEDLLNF
# [2] = system: Epstein-Barr virus nuclear antigen 1 (EBNA-1), Human herpesvirus 4; experiment: blockers of EBV EBNA-1 binding to DNA – biochemical, fluorescence polarization, counter-screen for ZTA inhibitor project (AID 2362; call rule not given here); settings: EBNA-1 DNA binding, at 14.8 µM, hits give high values
# [3] = target: Glutathione S-transferase omega-1 (Homo sapiens) (UniProt P78417); experiment: recombinant GSTO1 blockers, retest – biochemical, fluorescence polarization, triplicate, counter-screen for RBBP9 inhibitor project, confirmation (AID 2176;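 active = inhibition above the primary screen's cutoff, its mean inhibition plus 3 SD, cut at about 35% in these data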;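 also: loss of polarization as inhibitors block binding of rhodamine sulfonate ester activity probe; 0% = GSTO1 with DMSO and 100% = wells lacking GSTO1 enzyme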); settings: recombinant GSTO1, probe fluorescence polarization; at 5.96 µM; hits give high values
# Glutathione S-transferase omega-1 (Homo sapiens), sequence (P78417 whole entry, looked up): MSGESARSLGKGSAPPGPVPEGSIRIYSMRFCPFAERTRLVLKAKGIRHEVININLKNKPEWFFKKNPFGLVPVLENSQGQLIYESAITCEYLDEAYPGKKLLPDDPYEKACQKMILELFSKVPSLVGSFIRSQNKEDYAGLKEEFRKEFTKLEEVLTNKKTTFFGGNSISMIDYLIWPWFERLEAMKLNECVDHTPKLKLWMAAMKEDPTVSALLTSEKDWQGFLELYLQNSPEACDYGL
# [4] = target: Serine protease HTRA1 (Homo sapiens) (UniProt Q92743); experiment: confirming inhibition of human HTRA1 – biochemical, fluorescence polarization, confirmation (AID 540248;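 active = mean inhibition over three repeats above a set limit taken from the earlier primary screen, cut at about 37% in these data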;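 also: 0% = HTRA1 with DMSO and 100% = wells lacking HTRA1; inhibitors block probe binding so polarization drops and inhibition rises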); settings: recombinant HTRA1, FP-rhodamine activity-based probe, at 5.96 µM, hits give high values
# [5] = target: (Lyso)-N-acylphosphatidylethanolamine lipase (Mus musculus) (UniProt Q8VD66); experiment: mouse ABHD4 hydrolase blockers, triplicate – biochemical, fluorescence polarization, confirmation (AID 720658;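 active = mean inhibition across replicates above the hit cutoff set in the primary screen, cut at about 30% in these data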;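 also: 0% = wild-type ABHD4 with DMSO and 100% = catalytically dead S159A mutant with DMSO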); settings: purified mABHD4, FP-Rh probe fluorescence polarization; at 8.92 µM; hits give high values
# [6] = target: Photoreceptor-specific nuclear receptor (Homo sapiens) (UniProt Q9Y5X4); experiment: corepressor-releasing ligands of human NR2E3 – biochemical, TR-FRET, confirmation (AID 2379; in the data active = activation above about 20%); settings: cell-free NR2E3 corepressor release, 5 h, at 3.98 µM, hits give high values
# Photoreceptor-specific nuclear receptor (Homo sapiens), sequence (Q9Y5X4 whole entry, looked up): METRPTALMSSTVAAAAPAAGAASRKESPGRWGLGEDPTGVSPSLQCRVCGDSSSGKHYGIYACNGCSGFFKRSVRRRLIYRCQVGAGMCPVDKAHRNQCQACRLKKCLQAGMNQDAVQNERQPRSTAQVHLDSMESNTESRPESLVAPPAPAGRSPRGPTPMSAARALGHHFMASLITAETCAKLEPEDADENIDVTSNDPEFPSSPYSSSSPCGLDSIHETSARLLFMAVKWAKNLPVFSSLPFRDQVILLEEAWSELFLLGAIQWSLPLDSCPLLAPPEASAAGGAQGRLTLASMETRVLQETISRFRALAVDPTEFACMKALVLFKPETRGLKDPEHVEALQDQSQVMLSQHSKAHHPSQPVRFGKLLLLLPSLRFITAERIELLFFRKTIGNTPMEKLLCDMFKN
# [7] = target: Peroxisome proliferator-activated receptor gamma (Homo sapiens) + Nuclear receptor corepressor 2 (Homo sapiens) (UniProt P37231+Q9Y618); experiment: agonists of PPARg-NCOR2 corepressor interaction, counter-screen for NR2E3 agonist project, biochemical, TR-FRET (AID 504787; in the data active = inhibition above about 20%;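 also: 0% = DMSO vehicle and 100% = wells without protein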); settings: TR-FRET PPARg-NCOR2 coregulator interaction, at 3.98 µM, hits give high values
# Peroxisome proliferator-activated receptor gamma (Homo sapiens) + Nuclear receptor corepressor 2 (Homo sapiens), sequence (P37231 whole entry, looked up): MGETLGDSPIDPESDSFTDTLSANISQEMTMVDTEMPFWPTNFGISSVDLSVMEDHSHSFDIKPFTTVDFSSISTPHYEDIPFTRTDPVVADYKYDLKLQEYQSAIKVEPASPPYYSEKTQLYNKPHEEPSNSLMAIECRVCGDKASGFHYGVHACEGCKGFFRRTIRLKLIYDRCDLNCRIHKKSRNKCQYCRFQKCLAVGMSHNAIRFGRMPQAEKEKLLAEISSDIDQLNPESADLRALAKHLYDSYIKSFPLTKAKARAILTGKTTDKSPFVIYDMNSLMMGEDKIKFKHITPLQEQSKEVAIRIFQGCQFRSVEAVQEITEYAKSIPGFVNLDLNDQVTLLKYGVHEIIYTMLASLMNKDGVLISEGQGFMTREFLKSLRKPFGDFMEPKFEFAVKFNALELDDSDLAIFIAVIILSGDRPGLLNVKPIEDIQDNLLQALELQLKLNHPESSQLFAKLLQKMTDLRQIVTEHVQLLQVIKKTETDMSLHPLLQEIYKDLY
# Peroxisome proliferator-activated receptor gamma (Homo sapiens) + Nuclear receptor corepressor 2 (Homo sapiens), sequence (Q9Y618 whole entry, looked up): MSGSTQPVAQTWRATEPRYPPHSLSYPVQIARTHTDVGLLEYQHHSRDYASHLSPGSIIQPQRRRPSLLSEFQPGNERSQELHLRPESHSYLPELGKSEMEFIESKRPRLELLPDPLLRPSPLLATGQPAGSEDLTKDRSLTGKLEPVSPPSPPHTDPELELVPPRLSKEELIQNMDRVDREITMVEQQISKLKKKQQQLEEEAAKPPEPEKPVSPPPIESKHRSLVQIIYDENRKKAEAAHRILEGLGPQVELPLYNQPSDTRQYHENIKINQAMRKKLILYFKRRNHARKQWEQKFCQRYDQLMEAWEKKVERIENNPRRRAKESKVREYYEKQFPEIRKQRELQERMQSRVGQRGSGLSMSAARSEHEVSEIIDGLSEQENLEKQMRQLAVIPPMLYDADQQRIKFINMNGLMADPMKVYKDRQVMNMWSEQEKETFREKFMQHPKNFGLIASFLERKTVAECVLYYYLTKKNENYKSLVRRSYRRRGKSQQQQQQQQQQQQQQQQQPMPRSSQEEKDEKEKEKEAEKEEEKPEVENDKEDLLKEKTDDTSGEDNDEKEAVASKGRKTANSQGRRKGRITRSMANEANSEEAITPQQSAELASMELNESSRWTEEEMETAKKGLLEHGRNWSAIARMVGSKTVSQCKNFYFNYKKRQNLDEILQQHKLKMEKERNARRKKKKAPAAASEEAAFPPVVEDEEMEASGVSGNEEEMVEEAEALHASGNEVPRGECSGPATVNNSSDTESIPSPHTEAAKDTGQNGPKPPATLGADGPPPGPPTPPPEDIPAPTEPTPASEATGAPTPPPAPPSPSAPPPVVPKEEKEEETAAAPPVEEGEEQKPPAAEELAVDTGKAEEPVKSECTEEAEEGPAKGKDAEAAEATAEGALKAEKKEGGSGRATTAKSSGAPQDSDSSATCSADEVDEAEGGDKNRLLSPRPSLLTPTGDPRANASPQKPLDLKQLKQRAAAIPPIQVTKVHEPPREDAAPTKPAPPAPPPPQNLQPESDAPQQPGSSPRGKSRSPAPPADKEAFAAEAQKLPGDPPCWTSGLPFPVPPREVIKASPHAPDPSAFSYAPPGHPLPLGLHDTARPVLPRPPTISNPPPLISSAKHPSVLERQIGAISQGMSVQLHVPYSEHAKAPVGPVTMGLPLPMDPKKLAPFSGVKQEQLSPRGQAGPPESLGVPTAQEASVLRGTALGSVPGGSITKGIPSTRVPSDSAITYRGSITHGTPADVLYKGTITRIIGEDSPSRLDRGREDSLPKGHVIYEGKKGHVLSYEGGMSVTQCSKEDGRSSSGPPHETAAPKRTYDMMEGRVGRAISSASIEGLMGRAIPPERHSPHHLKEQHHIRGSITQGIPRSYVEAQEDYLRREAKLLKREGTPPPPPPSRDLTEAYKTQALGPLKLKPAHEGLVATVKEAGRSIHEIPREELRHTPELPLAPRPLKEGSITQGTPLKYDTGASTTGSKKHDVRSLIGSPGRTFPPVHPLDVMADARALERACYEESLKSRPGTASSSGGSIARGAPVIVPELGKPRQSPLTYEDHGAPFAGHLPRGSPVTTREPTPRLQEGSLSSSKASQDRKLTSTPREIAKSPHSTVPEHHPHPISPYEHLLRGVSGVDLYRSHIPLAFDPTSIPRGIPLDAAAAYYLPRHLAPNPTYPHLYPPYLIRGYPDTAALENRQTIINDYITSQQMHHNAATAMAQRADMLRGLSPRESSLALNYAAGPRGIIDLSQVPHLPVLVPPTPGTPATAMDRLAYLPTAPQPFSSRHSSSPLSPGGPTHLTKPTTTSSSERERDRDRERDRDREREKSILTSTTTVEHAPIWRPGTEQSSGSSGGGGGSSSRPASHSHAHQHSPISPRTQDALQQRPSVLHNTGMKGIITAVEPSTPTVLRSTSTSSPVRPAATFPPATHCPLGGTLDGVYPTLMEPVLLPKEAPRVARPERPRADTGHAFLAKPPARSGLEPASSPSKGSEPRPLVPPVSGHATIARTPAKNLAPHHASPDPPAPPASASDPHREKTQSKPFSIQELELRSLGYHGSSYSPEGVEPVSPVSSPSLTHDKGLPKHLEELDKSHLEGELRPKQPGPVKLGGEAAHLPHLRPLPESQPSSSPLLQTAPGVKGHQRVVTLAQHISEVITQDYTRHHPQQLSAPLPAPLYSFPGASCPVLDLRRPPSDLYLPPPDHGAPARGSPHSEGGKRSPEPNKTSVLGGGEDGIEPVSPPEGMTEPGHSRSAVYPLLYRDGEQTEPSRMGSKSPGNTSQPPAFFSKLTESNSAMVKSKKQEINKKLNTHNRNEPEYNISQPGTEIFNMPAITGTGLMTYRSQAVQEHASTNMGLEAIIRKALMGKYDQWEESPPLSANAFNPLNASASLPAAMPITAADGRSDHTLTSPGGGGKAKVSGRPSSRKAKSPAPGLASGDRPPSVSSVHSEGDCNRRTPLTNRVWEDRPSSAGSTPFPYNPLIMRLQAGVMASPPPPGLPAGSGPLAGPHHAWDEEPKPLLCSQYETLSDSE
# [8] = target: Oxytocin receptor (Homo sapiens) (UniProt P30559); experiment: oxytocin receptor activation, retest of hits – fluorescence, CHO-OTR cells, triplicate, confirmation (AID 434963); settings: Fluo-8 calcium fluorescence, agonist, at 3 µM, hits give high values;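 also: peak over minimum fluorescence ratio per well during a 100 second FLIPR read; 0% = DMSO alone and 100% = oxytocin high control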
# Oxytocin receptor (Homo sapiens), sequence (P30559 whole entry, looked up): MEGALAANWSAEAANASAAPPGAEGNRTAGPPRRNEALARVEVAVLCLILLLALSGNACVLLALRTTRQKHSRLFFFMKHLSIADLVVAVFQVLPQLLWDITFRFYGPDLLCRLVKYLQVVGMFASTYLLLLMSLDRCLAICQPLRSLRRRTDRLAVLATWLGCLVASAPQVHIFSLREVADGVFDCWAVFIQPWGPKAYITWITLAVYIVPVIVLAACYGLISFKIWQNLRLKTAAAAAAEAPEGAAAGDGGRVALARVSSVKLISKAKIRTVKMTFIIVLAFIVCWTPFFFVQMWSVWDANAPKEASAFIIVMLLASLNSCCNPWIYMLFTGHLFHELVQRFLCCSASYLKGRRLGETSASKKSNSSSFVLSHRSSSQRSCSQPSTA
# [9] = target: Vasopressin V1a receptor (Homo sapiens) (UniProt P37288); experiment: activators of vasopressin V1R in CHO cells – cell-based, triplicate, fluorescence, counter-screen for OXTR agonist project (AID 434991;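 active = mean activation over triplicate exceeds the hit threshold set in the earlier primary screen, cut at about 20% in these data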;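 also: peak over basal fluorescence ratio within a 100 second read; 0% = DMSO alone and 100% = 3 nM vasopressin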); settings: Fluo-8 calcium fluorescence, at 3 µM, hits give high values
# Vasopressin V1a receptor (Homo sapiens), sequence (P37288 whole entry, looked up): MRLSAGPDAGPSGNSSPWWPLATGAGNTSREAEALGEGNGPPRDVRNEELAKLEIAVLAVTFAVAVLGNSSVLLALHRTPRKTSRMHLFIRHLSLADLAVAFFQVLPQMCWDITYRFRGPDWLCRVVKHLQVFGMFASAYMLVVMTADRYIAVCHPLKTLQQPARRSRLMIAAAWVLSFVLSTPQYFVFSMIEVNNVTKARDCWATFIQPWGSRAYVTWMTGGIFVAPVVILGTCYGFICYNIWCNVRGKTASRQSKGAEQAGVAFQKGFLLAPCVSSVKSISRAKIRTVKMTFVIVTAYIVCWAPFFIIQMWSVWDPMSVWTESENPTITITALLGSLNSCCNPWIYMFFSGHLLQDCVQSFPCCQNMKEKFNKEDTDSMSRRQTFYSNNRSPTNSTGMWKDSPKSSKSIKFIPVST
# [10] = StAR promoter reporter inhibitors, counter-screen for LRH-1 inverse agonist project, cell-based, luminescence, high throughput (AID 651611; in the data active = inhibition above about 28%); settings: StAR promoter luciferase reporter counterscreen, at 3.6 µM, hits give high values
# [11] = target: Nuclear receptor subfamily 5 group A member 2 (Homo sapiens) (UniProt O00482); experiment: NR5A2 activity suppression in reporter cells – cell-based, luminescence, confirmation (AID 651613; in the data active = inhibition above about 42%;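 also: HEK293T cells co-transfected with LRH-1 and StAR promoter luciferase reporter; 0% = vehicle wells and 100% = parental cells lacking receptor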); settings: cell-based LRH-1 luciferase reporter, inverse agonism; at 3.6 µM; hits give high values
# [12] = target: Steroidogenic factor 1 (Homo sapiens) (UniProt Q13285); experiment: inverse agonism at SF1 nuclear receptor – cell-based, luminescence, high throughput, counter-screen for LRH-1 inverse agonist project (AID 651614; in the data active = inhibition above about 44%;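 also: cells cotransfected with StAR promoter reporter and SF1 expression vector; 0% = vehicle on cells with receptor and 100% = vehicle on cells lacking receptor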); settings: cell-based SF1 luciferase reporter, at 3.6 µM, hits give high values
# [13] = compounds suppressing VP16-driven luciferase signal – cell-based, luminescence, high throughput, counter-screen for LRH-1 inverse agonist project (AID 651615; in the data active = inhibition above about 33%); settings: Gal4-VP16 luciferase reporter cells, at 3.6 µM, hits give high values
# [14] = target: Platelet-activating factor acetylhydrolase (Homo sapiens) (UniProt Q13093); experiment: inhibition of plasma PAF acetylhydrolase – biochemical, fluorescence polarization, human, confirmation (AID 463230;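 active = mean inhibition of the triplicate above the hit cutoff set for the earlier primary screen, cut at about 25% in these data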;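 also: 0% = enzyme with DMSO and 100% = wells lacking pPAFAH enzyme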); settings: recombinant pPAFAH, FP-Rh probe fluorescence polarization; at 3.39 µM; hits give high values
smiles,measurement,setting,value
CCC(=O)Nc1ccc(Nc2nc(Cl)nc(Nc3ccc(NC(=O)CC)cc3)n2)cc1,inhibition,[1],-2.63%
same,inhibition,[2],5.66%
Cc1cccc(N2CCN(c3ccc(NC(=O)/C=C\C(=O)O)cc3)CC2)c1,inhibition,[3],7.27%
same,inhibition,[4],6.16%
same,inhibition,[5],0.64%
N#Cc1ccccc1Sc1ccccc1C(=O)OCC(=O)NC1CCCCC1,activation (reported as inhibition),[6],10.1%
same,inhibition,[7],21.8% (active)
Cn1cnc2c1c(=O)n(Cc1ccccc1C#N)c(=O)n2C,inhibition,[1],-1.92%
same,inhibition,[2],-2.72%
CC(CO)(CO)NC(=O)c1ccc(=O)[nH]n1,activation,[8],-0.33%
same,activation,[9],0.63%
CC1=CC2=NC(=O)/C(=C/c3coc4ccccc4c3=O)C(=N)N2O1,activation,[8],40% (active)
same,activation,[9],36.5% (active)
O=C(NNC(=S)NC(=O)c1cn(-c2ccccc2)nc1-c1ccccc1)c1ccncc1,activation,[8],4.81%
same,activation,[9],9.53%
O=C1C(=O)N(CCN2CCOCC2)C(c2cccc(Cl)c2)/C1=C(/O)c1ccc2c(c1)OCO2 (centres undefined),activation (reported as inhibition),[6],32.8% (active)
same,inhibition,[7],31.2% (active)
Cc1nn(-c2ccccc2)c(C)c1NC(=O)CCl,inhibition,[3],83.7% (active)
same,inhibition,[10],28.1% (active)
same,inhibition,[11],35.5%
same,inhibition,[12],61.1% (active)
same,inhibition,[13],-83.9%
CSc1nnc(SCc2nc3sc(C(=O)O)c(C)c3c(=O)[nH]2)s1,inhibition,[1],55.8% (active)
same,inhibition,[2],5.58%
same,inhibition,[14],43.4% (active)
O=C(c1ccco1)N1CCN(C(=O)C2CC(c3ccc(F)cc3)=NO2)CC1 (centres undefined),activation,[8],-0.63%
same,activation,[9],0.05%
COc1ccc(Cl)cc1NC(=O)NCC1CCN(Cc2ccccc2F)CC1,activation,[8],7.35%
same,activation,[9],6.95%
CCOC(=O)c1ccc(NC(=S)N2CCN(c3ccccn3)CC2)cc1,activation (reported as inhibition),[6],-3.59%
same,inhibition,[7],-8.54%
CCCCCCCCCCOC(=O)Cn1c(COc2cccc(OC)c2)[n+](C)c2ccccc21,activation,[8],12%
same,activation,[9],14.7%
COc1cc(C(CCN2CCN(c3ccccc3)CC2)c2c(OC)cc(OC)c3ccc(=O)oc23)cc(OC)c1OC (centres undefined),activation,[8],-0.33%
same,activation,[9],0.28%
CC(C)c1ccc(C2C(C(=O)c3ccco3)=C(O)C(=O)N2CC2CCCO2)cc1 (centres undefined),activation (reported as inhibition),[6],-0.08%
same,inhibition,[7],1.84%
CC1(C)CC[C@@]2(C(=O)O)C(C1)C1=CCC3[C@@]4(C)CC[C@H](O)C(C)(C)C4CC[C@@]3(C)[C@]1(C)C[C@H]2O (some centres undefined),activation,[8],67.3% (active)
same,activation,[9],1.34%
